Most compounds without a hit are left out; they make up all but 6.9% or so of the library.
VDR inh – blocks the human vitamin D receptor; P11473; VDR-SRC2-3 peptide fluorescence polarization, 2 h; Potency, µM, for the others: max response, negative = inhibition, actives largely listed as inhibitors; actives 0.93% (n = 400,000); also: % is scaled to controls: 0 for no effect and ±100 for the full control effect
Target sequence (P11473 whole entry, looked up): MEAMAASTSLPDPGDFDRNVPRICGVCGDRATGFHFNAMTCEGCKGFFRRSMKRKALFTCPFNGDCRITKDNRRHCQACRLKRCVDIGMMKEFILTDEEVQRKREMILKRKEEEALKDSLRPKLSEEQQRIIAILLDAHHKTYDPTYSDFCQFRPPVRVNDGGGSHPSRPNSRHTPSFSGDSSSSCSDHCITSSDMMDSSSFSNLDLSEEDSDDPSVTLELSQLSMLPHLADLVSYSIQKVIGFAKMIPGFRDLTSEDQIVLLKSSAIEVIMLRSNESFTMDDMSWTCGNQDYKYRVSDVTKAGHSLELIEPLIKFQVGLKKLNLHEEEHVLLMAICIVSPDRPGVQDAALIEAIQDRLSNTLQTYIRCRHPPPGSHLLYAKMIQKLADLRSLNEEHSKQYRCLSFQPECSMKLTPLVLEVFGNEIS
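Two reagent solutions held at 4 deg C in the dark were dispensed, compounds pinned at 23 nl, and the mixture incubated 2 h at room temperature. Read-out: fluorescence polarization of VDR–SRC2-3 peptide binding.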
BAZ2B block – BAZ2B (human) inhibition. Q9UIF8. actives 4.4% (n = 360,000). AlphaScreen BAZ2B-H3K14Ac peptide displacement. AID 504333. Potency, µM (doses to about 114 µM), for inactives: at the highest dose activity change, negative = inhibition, usual class: inhibitors; also: % is scaled to controls: 0 for no effect and ±100 for the full control effect; nearly all actives have a fitted effect of over 60% in size
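Complex of BAZ2B and biotin-H3K14Ac (50 nM apiece) forms over 30 min at RT, then faces library compounds up to 110 uM for another 30 min; AlphaScreen beads added, 20 min dark incubation, luminescence read.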
HP1b chromo inh – blocks HP1-beta chromodomain binding to methylated histone tails | AID 540317 | actives 0.56% (n = 390,000) | AlphaScreen HP1-beta / biotin-H3K9me3 peptide binding | Potency, µM (series often up to 114 µM), without a hit: at the top dose activity change, negative = inhibition, usual class: inhibitors | P83916; also: nearly all actives have a fitted effect of over 70% in size
Target sequence (P83916 whole entry, looked up): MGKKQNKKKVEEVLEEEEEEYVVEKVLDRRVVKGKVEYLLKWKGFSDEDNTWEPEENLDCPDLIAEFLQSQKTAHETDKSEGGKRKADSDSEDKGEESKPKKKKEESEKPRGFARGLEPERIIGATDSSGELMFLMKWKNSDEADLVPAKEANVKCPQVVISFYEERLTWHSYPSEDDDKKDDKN
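HP1-beta protein (50 nM final) preincubated 30 min at room temperature with biotinylated H3(1-18)K9me3 peptide (50 nM) in PBS pH 7.4, 0.01% Tween-20, then compound added for 30 min. AlphaScreen streptavidin donor/nickel chelate acceptor beads (10 ug/mL final), 30 min dark, luminescence read.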
PLK1 PBD block – PLK1 (human) polo-box domain binding inhibition | P53350 | Plk1 PBD binding of FITC phosphopeptide, fluorescence polarization | Potency, µM, inactives show max response, negative = inhibition, hits mostly inhibitors | actives 2.8% (n = 360,000); also: series mostly up to about 57 µM; % is scaled to controls: 0 for no effect and ±100 for the full control effect; nearly all actives have a fitted effect of over 65% in size
JMJD2A Tudor – JMJD2A Tudor domain (human) inhibition; AlphaScreen JMJD2A-Tudor / H3K4me3 peptide binding; Potency, µM (doses to about 114 µM), without a hit: top-dose activity change, negative = inhibition, most hits filed as inhibitors; actives 4.4% (n = 390,000); AID 504339; also: % is scaled to controls: 0 for no effect and ±100 for the full control effect; nearly all actives have a fitted effect of over 50% in size
L3MBTL1 inh – blocks human L3MBTL1; Q9Y468; AlphaScreen L3MBTL1–H3K9me1 peptide binding; Potency, µM (series often up to 57.1 µM), inactives show at the highest dose activity, negative = inhibition, most hits filed as inhibitors; actives 0.66% (n = 230,000); also: % is scaled to controls: 0 for no effect and ±100 for the full control effect; nearly all actives have a fitted effect of over 60% in size
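Read-out is AlphaScreen signal from streptavidin donor and nickel chelate acceptor beads (10 ug/mL final each) bridging L3MBTL1 (50 nM) and biotinylated K9-monomethylated H3(1-15) peptide (75 nM), after 30 min compound exposure at room temperature.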
Numbers without * were called inactive; ? = inconclusive; . = no result given; [ ] = another dose, or the depositor's remark. Calls follow the shape of the dose curve; as a rule, active = well fitted curve in the direction sought with a large enough effect; inconclusive = small, poorly fitted or top-dose-only effect, or another doubt; inactive = no such curve, though single readings can be large; an effect the other way counts as inactive or inconclusive. Potency is read from the fitted curve at half-maximal effect.

SMILES	VDR inh	BAZ2B block	HP1b chromo inh	PLK1 PBD block	JMJD2A Tudor	L3MBTL1 inh
C=C(C)C(=O)Nc1cccc(C2=NOC3(C2)C[C@H](C(N)=O)N(C(=O)c2ccccc2)C3)c1 (some centres undefined)	-12.8%	44.7µM*	?	?	22.4µM*	.
Cc1nn(C(C)C(=O)NC2CCC(C)CC2)c(=O)c2cc3sccc3n12 (centres undefined)	-10.3%	-11.2%	55.3%	.	-2.5%	.
CN(C)CCNCCCNc1c2ccccc2nc2cccc([N+](=O)[O-])c12	-3.9%	.	34.6%	-5.9%	-17.4%	.
C=CCCCCCCCCC(=O)Nc1ncccn1	?	0.6%	-9.8%	11.9µM*	-25.7%[11.4 µM]	4.4%
O=C(Nc1nnc(-c2cccnc2)o1)c1ccccc1Cl	-0.5%	.	12.3%	-5.3%	-11.3%	.
CC(=O)c1ccc(N2CCN(S(=O)(=O)c3cc(-c4cc(C)no4)ccc3C(C)C)CC2)cc1	6.4%	-3.8%	32.1%	-7.1%	-22.6%	.
C/C(=N\NC(=O)c1cccc(S(=O)(=O)N2CCCC2)c1)c1cccs1	-17.9%	-17.2%	-9.6%	26.7µM*	56.2µM*	2.4%
Cc1ccccc1OCC(=O)Nc1ccc2[nH]c(=O)sc2c1	-9.5%	-3.2%	30.5%	.	-17.8%	.
O=C(c1ccc(N2CCOCC2)cc1[N+](=O)[O-])N1CCOCC1	1.5%	3.6%	23.7%	-9.8%	-10.4%	.
COc1cccc(NC(=O)c2ccccc2-c2ccccc2)c1	-16.3%	-12.5%	32.5%	0.4%	-9.1%	14.6%
CCc1c(C)sc2c1CCN(Cc1cccc(OC)c1)C2c1ccccc1 (centres undefined)	16.6%	-36.0%	-6.0%	.	-33.1%	.
CN(C)S(=O)(=O)c1cccc(NC(=O)CSc2cccc3cccnc23)c1	-6.0%	56.2µM*	-7.4%	10.6µM*	?	.
O=C(c1ccccc1)c1cccs1	-1.2%	1.5%	50.0%	-5.7%	4.2%	.
Cc1cc(C)c2sc(N3CCN(C(=O)C4CC4)CC3)nc2c1	6.0%	-2.5%	26.3%	.	-4.2%	.
CN1CCc2c1nc1ccccc1c2N=C1CCCN1Cc1ccccc1	-20.3%	-7.8%	2.8%	21.2µM*	44.7µM*	-0.5%
CCOC(=O)C1=C(O)C(=O)C(C(=O)OCC)C1 (centres undefined)	-13.8%	.	?	0.9%	10µM*	.
Cc1ccccc1NC(=O)CN(C)S(=O)(=O)c1cccc2nsnc12	6.3%	6.4%	-8.3%	.	-11.5%	.
CCOc1ccc(N=C(NN)c2ccc3ccccc3n2)cc1	5.5%	39.8µM*	-1.2%[57 µM]	?	50.1µM*	-22.6%
COc1ccc(C(=O)Nc2cccc(C(=O)OCc3cc(=O)n4nc(C5CC5)sc4n3)c2)cc1	22.6%	-19.8%	18.6%	.	-23.2%	.
NS(=O)(=O)c1ccc(NC(=S)NC(=O)c2ccc(Br)o2)cc1	-21.9%	-17.2%	-17.1%	21.2µM*	-25.6%[11.4 µM]	-1.0%
O=C1c2cccnc2C(=O)N1CNc1ccc(Cl)cc1	-15.8%	56.2µM*	25.9%	-1.0%	-0.7%	-8.7%
Cc1ccc(N2C(N)=C(C#N)C(c3cc(CN4CCOCC4)cs3)C3=C2CC(C)(C)CC3=O)cc1 (centres undefined)	-15.8%	-13.2%	24.6%	-6.7%	-8.8%	.
CC(=O)Oc1cc2oc(=O)c3c(c2cc1Cl)CCC3	-16.5%	15.3%	10.0%	5.97µM*	-6.6%	10.2%
CC(C)CCOP(=O)(c1ccc(N(C)C)cc1)C(O)c1ccc(C(C)C)cc1 (centres undefined)	-1.3%	-25.2%	17.8%	-0.3%	-20.1%	.
CC1Cc2ccccc2N1C(=O)COC(=O)CCc1nc2ccccc2c(=O)[nH]1 (centres undefined)	?	-21.0%	-17.2%	4.23µM*	5.62µM*	2.4%
SMILES	VDR inh	BAZ2B block	HP1b chromo inh	PLK1 PBD block	JMJD2A Tudor	L3MBTL1 inh
O=c1ccn([C@@H]2O[C@H](CNCc3ccccc3OCc3ccc(Cl)cc3Cl)[C@@H](O)[C@H]2O)c(=O)[nH]1	.	.	.	-10.3%	.	.
Cc1ccc2c(c1)c1c3n2CCN(C(=O)CCl)C3CCC1 (centres undefined)	?	56.2µM*	-6.5%	-23.7%	?	-5.1%
COC(=O)c1ccc(Oc2cc(C)nc(SC)n2)cc1	?	4.3%	?	11.9µM*	28.2µM*	5.1%
CC(C)(C)c1ccc(CC(=O)N2CCC2(C)C(=O)NS(=O)(=O)c2ccccc2)cc1 (centres undefined)	.	.	.	-5.1%	.	.
Cc1cc(C)c(S(=O)(=O)Nc2ccc(Cl)cn2)c(C)c1	-4.2%	-24.0%	18.0%	-10.9%	-6.3%	-0.2%
COC(=O)c1cc(S(=O)(=O)N2CCCC2=O)c(Cl)cc1Cl	-5.3%	-20.9%	27.1%	-1.1%	-6.3%	-2.9%
Cc1ccc(C(C#N)c2ccc3c(C(F)(F)F)cc(C(F)(F)F)nc3n2)cc1 (centres undefined)	-5.0%	8.91µM*	14.1µM*	1.8%	5.62µM*	?
Nc1nc(-c2ccco2)cs1	2.4%	-5.3%	11.4%	-6.4%	-7.2%	2.8%
O=C(Nc1ccc([N+](=O)[O-])cc1)Nc1cnccn1	11.7%	-20.9%	27.4%	-7.5%	-17.7%	.
C=CCNC(=S)N/N=C/c1cn(C)c2ccccc12	-21.8%	-25.2%	?	?	56.2µM*	.
COc1ccc(C(=O)N2CCN(c3ccc(NC(=O)Cc4ccccc4)cc3)CC2)cc1	-15.9%	-1.6%	19.3%	4.5%	-13.6%	.
CCCOC(=O)CCCN1C(=O)/C(=C2\SC(=S)N(CCCC(=O)OCCC)C2=O)SC1=S	0.1%	3.16µM*	?	-2.1%	?	-4.5%
OCCN1CCN(CCSc2ccccc2)CC1	-12.9%	-16.9%	0.2%	3.2%	28.2µM*	8.8%
CCN(CC)CC(=O)NN(Cc1ccccc1)c1ccccc1	-27.8%	79.4µM*	?	2.5%	17.8µM*	6.3%
CCN(C(C)=O)c1cnc(C=NNC(N)=S)c2ccccc12	?	.	2.3%	-6.7%	56.2µM*	.
CCOc1ccc(OCC)c(NC(=O)C2CCN(S(=O)(=O)c3c(C)[nH]c(=O)[nH]c3=O)CC2)c1	-24.1%	-15.4%	-7.3%	16.8µM*	-15.0%[11.4 µM]	.
CN1CCN(CC(=O)NN(Cc2ccccc2)c2ccccc2)CC1	-18.4%	-2.4%	?	-14.2%	7.94µM*	.
CC(C)c1[nH]nc2c1C(c1ccco1)C(C#N)=C(N)O2 (centres undefined)	-26.9%	-37.7%	28.7%	-2.3%	-13.8%	-10.6%
Cc1cc(Br)ccc1NC(=O)CN(C)C(=O)CCSc1ccc(F)cc1	-3.2%	-3.9%	23.6%	26.7µM*	-2.1%	-1.3%
Oc1cc(Br)ccc1C=Nc1ccc(N2CCCCC2)cc1	13.6%	?	61.0%	9.7%	-21.4%	-21.9%
